Measured values: PubChem BioAssay AID602254 (Broad Institute, 2012)
Fewer than 10 of roughly 1,000 compounds were called active.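 Rule for the calls: active = fitted half-maximal concentration no higher than twice the top valid tested dose, with signal falling; inconclusive = flat curve with 30 to 70% inhibition, or poor fit; inactive = the rest.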 Only a sample is shown. Entries with a potency or affinity are not part of this list.

These molecules were tested against Golgi-associated PDZ and coiled-coil motif-containing protein (Homo sapiens) (UniProt Q9HD26) (assay: blockers of CAL PDZ–TMR peptide complex – biochemical, fluorescence polarization, untagged CAL PDZ, cherry-pick, set 2, dose response (AID 602254;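 note: more negative means stronger blocking of peptide binding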)). Conditions: Purified CAL PDZ; series mostly up to 60 µM.

outcome, inactive:
C=CCNC(=S)NNC(=O)c1ccc(C)c(Cl)c1
Cc1ccc(S(=O)(=O)c2nc(NN(C)C)sc2Cl)cc1
CC(=O)c1cccc(CN2CCN(CC=C(C)C)C(CCO)C2)c1 (stereo unspecified)
CC1CCN(C(=O)CNC(=O)c2ccc(Cl)cc2Cl)CC1
CCn1nnc(NC(=O)Cc2ccc(Cl)cc2)n1
O=C(Nc1cccc(-n2cnnn2)c1)c1ccc(OC(F)(F)F)cc1
O=C(c1cc(COc2ccccc2)on1)N1CCCC(CN2CCOCC2)C1 (stereo unspecified)
CC(C)(C)n1ncc2c(=O)n(Cc3ccc(Cl)c(Cl)c3)cnc21
CSc1ccccc1OCc1cc(C(=O)N2CCN(c3ccccc3)CC2C)no1 (stereo unspecified)
COc1cc(C(=O)NNC(=O)c2ccc3c(c2)OCCO3)cc(OC)c1OC
COc1cc(S(=O)(=O)Nc2ccc(C(=O)NCC(=O)O)cc2)ccc1NC(C)=O
O=C(N/N=C/c1cccnc1)c1[nH]ncc1Br
CCOC(=O)c1ccc(NC(=O)C2CCCO2)cc1 (stereo unspecified)
CC(=O)c1cccc(NC(=O)CCNC(=O)c2cccc(C)c2)c1
COc1cc(OC)c(C(=O)NCc2ccc3c(c2)OCO3)cc1OC
CC1CC(C)CN(C(=O)CCn2c(=O)oc3ccccc32)C1 (stereo unspecified)
Cc1ccc(CNS(=O)(=O)c2ccc(C(F)(F)F)cc2)n1C
Cc1ccc2nc(N3CCN(Cc4nnnn4C4CCCC4)CC3)c(C#N)cc2c1
Cc1ccc(Cn2c(=O)n(CCC(=O)NCc3ccc4c(c3)OCO4)c(=O)c3ccccc32)cc1
Cc1ccc2c(c1)N(CC(=O)Nc1ccccc1F)C(=O)CO2
CC(C)(C)OC(=O)N1CCC(NC(=O)c2[nH]cnc2C(=O)Nc2cccc(Cl)c2)CC1
COC(=O)c1ccc(OCC(O)CN2CCc3cc(OC)c(OC)cc3C2c2ccccc2)cc1 (stereo unspecified)
COc1ccccc1OCC(O)Cn1nc(C)cc1C (stereo unspecified)
O=C(O)c1ccccc1CSc1nnnn1-c1ccccc1
CC(C)c1ccc(NC2CCCN(C(=O)c3ccnn3C)C2)cc1 (stereo unspecified)
c1ccc(-c2ccccc2OCCOCCN2CCc3ccccc3C2)cc1
CCOc1ccccc1C(=O)NCC(=O)OCc1csc(CC(=O)Nc2ccc(C)cc2)n1
CCCn1nnc(NC(=O)c2ccc3c(c2)OCO3)n1
CC(=O)n1nc(-c2ccccc2)nc1NCc1cccs1
C/C(=N\OC(=O)c1cccc(C(F)(F)F)c1)c1sc(-c2ccccc2)nc1C
COc1ccccc1-c1c(C)nn2c(N)c(-c3ccccc3)cnc12
CC(=O)c1ccc(OCc2cc(C(=O)NCCc3ccc(Cl)cc3)no2)cc1
Cc1c(C(=O)N2CCCCC2)c(S(=O)(=O)NCc2ccc(Cl)cc2)c(C)n1C
O=C(c1ccc(S(=O)(=O)NCC2CCCO2)cc1)N1CCN(c2ccccc2)CC1 (stereo unspecified)
O=C(Nc1cccc(C(=O)N2CCCCC2)c1)C1CC1
CCCN(CC(=O)Nc1ccccc1C)C(=O)CCCc1c[nH]c2ccccc12
O=C(COC(=O)Cc1c(F)cccc1Cl)NC(=O)c1ccccc1
Cc1ccccc1C(=O)NN1CCOCC1
COc1ccc(CN(C)C(=O)CNC(=O)CNC(=O)c2ccc(Cl)cc2Cl)cc1F
Cc1ccc(NC(=O)c2c(-c3ccccc3)noc2C)nc1
Cc1[nH]c2c(C(=O)N3CCCC(CCC(=O)NCc4ccccc4F)C3)cccc2c1C (stereo unspecified)
Cc1ccc(C(C)C)cc1OCCn1cncn1
COCC(C)N1CCC(Oc2cccc(C(=O)NCCc3ccccc3)c2)CC1 (stereo unspecified)
CC(=O)Nc1sc2c(c1C(N)=O)CCC2
CCOc1ccc(NC(=O)CN(C)S(=O)(=O)c2cccs2)cc1
CCCCCN1CSC(=S)N(Cc2ccccc2)C1
COc1ccc(/C=N/NC(=O)CNC(=O)c2ccncc2)cc1OC
O=C(Nc1ccccc1Cl)N1CCN(c2ccc3nnc(-c4ccccc4)n3n2)CC1
CC(=O)Nc1ccc(-c2cc(NC(C)=O)n(-c3ccccc3)n2)cc1
FC(F)(F)c1ccccc1NC(=S)N1CCCC1
COc1ccc(S(=O)(=O)N(C(C)=O)c2ccc3oc(=O)sc3c2)cc1
CCN(c1ccccc1)S(=O)(=O)c1ccc(C(=O)N2CCN(c3ccccc3)CC2)cc1
Cc1cc(C)c(C#N)c(Nc2cccc(C)c2C)n1
COc1ccc(Br)cc1CNc1ccc2[nH]c(=O)[nH]c2c1
Cc1ccc(OCC(=O)N2CCN(C(=O)c3cccs3)CC2)cc1
COc1ccccc1N(CC(=O)N1CCN(c2ccccc2)CC1)S(=O)(=O)c1ccc(C)cc1
O=S(=O)(c1ccccc1)N(CC(O)COc1ccccc1)c1ccccc1 (stereo unspecified)
CC(C)=C1C(=O)NN(c2cccc(Cl)c2)C1=O
O=C(c1ccc(-c2ccccc2)cc1)N1CCN(c2ccccn2)CC1
Cc1cc(Br)ccc1NC(=O)CN1CCN(c2ccccn2)CC1
COCC(=O)N1CCC(Oc2ccc(C(=O)NCc3cnc(C)cn3)cc2)CC1
Cc1ccc(S(=O)(=O)N(C)C)cc1NC(=S)N1CCc2ccccc21
C/C(CC(=O)Nc1ccc2c(c1)OCCO2)=N\NC(=O)COc1ccc(Cl)c(C)c1
COc1ccc(C(=O)NCC(=O)NCc2ccncc2)cc1
Cn1nc(C(=O)Nc2nc(-c3ccccn3)cs2)c2ccccc2c1=O
Cc1ccsc1C(=O)NNC(=O)c1cccc(S(=O)(=O)N2CCCC2)c1
COc1ccc(OCC(=O)Nc2ccccc2C(=O)N2CCOCC2)cc1
Cc1ccc(C(=O)Nc2cccc(C(=O)N3CCOCC3)c2)cc1Cl
O=C(Nc1ccccc1C(=O)O)c1cccc(N2C(=O)c3ccccc3C2=O)c1
Cc1cccc(OCCCn2c(CO)nc3ccccc32)c1
O=c1[nH]c2ccccc2cc1CN(CC1CCCO1)S(=O)(=O)c1ccccc1 (stereo unspecified)
COc1ccc(CC(=O)Nc2ccc(S(=O)(=O)Nc3cc(C)on3)cc2)cc1
COc1ccccc1N1CCN(/N=C/c2ccc(O)cc2O)CC1
O=C(Nc1ccnn1C1CCN(CC2CC=CCC2)CC1)c1ccccc1Cl (stereo unspecified)
COc1cccc(NC(=O)c2ccc3nsnc3c2)c1
O=C(NCCCN1CCOCC1)c1ccc2c(c1)N(Cc1ccccc1)CCS2
Cc1ccc(NC(=O)COc2ccccc2C(=O)NCCc2ccccc2)cc1
O=C(COC(=O)c1ccc(NC(=O)C2CC=CCC2C(=O)O)cc1)c1ccccc1 (stereo unspecified)
CCOC(=O)c1c(NC(=O)C2CCCCC2)sc2c1CCN(CC)C2
COc1ccc(CNc2ccc(-c3ccccc3OC)nn2)cc1
CN(C(=O)c1cccc(C(F)(F)F)c1)C1CCCc2ccccc21 (stereo unspecified)
Cc1n[nH]c(C)c1CCN(C)Cc1cn(C)nc1-c1ccc2c(c1)OCCO2
COc1ccc(NC(=O)CC(CC(=O)O)c2cc(OC)c(OC)c(OC)c2)cc1 (stereo unspecified)
Cc1ccc(NC(=S)N(CCCN2CCCC2)Cc2cccn2Cc2ccc(Cl)cc2)cc1C
O=C1CN(C(=O)COc2ccc(F)cc2Br)c2ccccc2N1
O=C(C1CC1)N1CCc2cc(S(=O)(=O)N3CCOCC3)ccc21
CS(=O)(=O)c1ccc(C(=O)NC2CCCc3ccccc32)cc1 (stereo unspecified)
COC(=O)c1ccccc1NC(=S)N1CCN(C2CCCCC2)CC1
Cc1ccccc1NC(=O)c1ccc(NC(=O)C2CCCO2)cc1 (stereo unspecified)
CC(NC(=S)NC(=O)c1ccccc1Br)c1ccccc1 (stereo unspecified)
COc1ccc(OC)c(-c2csc(NC(=O)c3ccc4c(c3)OCO4)n2)c1
CCN(Cc1cnn(C)c1)C(=O)C1CCC(=O)N(CCc2ccc(OC)cc2)C1 (stereo unspecified)
CC(=O)Nc1sc(NC(=O)c2ccc(C)cc2)nc1-c1cccs1
O=C(NCCc1ccccc1F)c1ccc2c(c1)OCCO2
O=C(CNC(=O)c1ccccc1Cl)N/N=C/c1ccc2c(c1)OCO2
CCc1nnc(NS(=O)(=O)c2ccc(N3C(=O)c4ccccc4C3=O)cc2)s1
Cc1cccc(NC(=O)CCNC(=O)c2ccc(Br)cc2)c1
COC(=O)c1cc(S(=O)(=O)NCCN2CCN(c3ccccc3F)CC2)c[nH]1
COc1ccc(CCNS(=O)(=O)c2ccccc2)cc1OC
CCOC(=O)N1CCN(C(=O)c2ccc3c(=O)n(-c4ccc(OC)cc4OC)c(=S)[nH]c3c2)CC1
COc1ccccc1/C=N/NC(=O)c1ccc2c(c1)OCO2
COc1ccccc1C(=O)Nc1cccc2nc(C)ccc12
Cc1ccc(N(C)C(=O)C2CCCN2S(=O)(=O)c2cccc3nsnc23)cc1 (stereo unspecified)
O=C(Nc1ccc(F)cc1)C1CCCN1S(=O)(=O)c1cccc2nsnc12 (stereo unspecified)
O=C(Nc1cccc(O)c1)c1ccc(NC(=O)C2CCCO2)cc1 (stereo unspecified)
CC(=O)Nc1ccc(NC(=O)COC(=O)COc2ccc3ccccc3c2)cc1
COc1ccccc1CNC(=O)COC(=O)CC1CC2CCC1C2 (stereo unspecified)
Cc1ccc(S(=O)(=O)Nc2c(C)n(C)n(-c3ccccc3)c2=O)cc1
C=CC(=O)NCc1ccc(-c2csnn2)cc1
CC(=O)NC(Cc1ccccc1)C(C)=O (stereo unspecified)
CCSc1nnc(NC(=O)CN2C(=O)NC3(CCCC3)C2=O)s1
